Assay outcomes deposited in PubChem BioAssay by Broad Institute.
PAX8 inh HTS: inhibitors of PAX8-driven TPO luciferase reporter, primary screen, RMG-I cells, single concentration; inhibition, % at 12.6 µM; AID 652154, 2013; 1.2% of 360,000 active; SteadyGlo, 24 h;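 active means mean replicate inhibition at least 60% with every replicate also reaching 60%; inconclusive means only one of the two criteria is met; inactive means mean below 60% and not all replicates reaching 60%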;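 further: luciferase light reporting Pax8 driven TPO promoter activity; plate controls were median of neutral control wells for no effect and mitoxantrone controls for full effect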
EBV LMP1 NFkB: EBV LMP1-driven NF-kappaB luciferase reporter inhibitors, primary screen, cell-based, luminescence, single point | inhibition, % at 12.5 µM | 0.69% of 350,000 active | LMP1-induced NF-kappaB luciferase reporter cells; in the data active means inhibition above about 41%; inconclusive means no clear call, values can overlap the other calls;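 further: 0% = neutral control wells and 100% = reference inhibitor control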
Glyco luc inh: increase of ERlucT glycosylation luciferase signal, primary screen, N-linked glycosylation inhibitor project, D54 ERlucT cells, luminescence, set 2. reporter increase, % at 12.5 µM. 0.23% of 360,000 active. D54 ERlucT glycosylation luciferase reporter, 24 h; percent of 100 nM tunicamycin response;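 active means mean luciferase reporter signal, scaled so untreated is 0 and the glycosylation-blocking control 100, at or above a set limit in every replicate; inconclusive means mean reaches the limit but not every replicate does; inactive means mean below the limit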;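 further: luciferase carries N-glycosylation sites so blocking glycosylation raises the light; 0% = median of neutral control wells and 100% = median of 100 nM tunicamycin wells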
NSD2 HMT inh: NSD2 histone methyltransferase inhibitors, primary screen, biochemical, AlphaScreen, single concentration, set 2; Histone-lysine N-methyltransferase NSD2 (Homo sapiens), O96028; inhibition, % at 12.5 µM; NSD2 peptide methylation, 120 min; 0.54% of 310,000 active; in the data active means inhibition above about 50%
Target sequence (O96028 whole entry, looked up): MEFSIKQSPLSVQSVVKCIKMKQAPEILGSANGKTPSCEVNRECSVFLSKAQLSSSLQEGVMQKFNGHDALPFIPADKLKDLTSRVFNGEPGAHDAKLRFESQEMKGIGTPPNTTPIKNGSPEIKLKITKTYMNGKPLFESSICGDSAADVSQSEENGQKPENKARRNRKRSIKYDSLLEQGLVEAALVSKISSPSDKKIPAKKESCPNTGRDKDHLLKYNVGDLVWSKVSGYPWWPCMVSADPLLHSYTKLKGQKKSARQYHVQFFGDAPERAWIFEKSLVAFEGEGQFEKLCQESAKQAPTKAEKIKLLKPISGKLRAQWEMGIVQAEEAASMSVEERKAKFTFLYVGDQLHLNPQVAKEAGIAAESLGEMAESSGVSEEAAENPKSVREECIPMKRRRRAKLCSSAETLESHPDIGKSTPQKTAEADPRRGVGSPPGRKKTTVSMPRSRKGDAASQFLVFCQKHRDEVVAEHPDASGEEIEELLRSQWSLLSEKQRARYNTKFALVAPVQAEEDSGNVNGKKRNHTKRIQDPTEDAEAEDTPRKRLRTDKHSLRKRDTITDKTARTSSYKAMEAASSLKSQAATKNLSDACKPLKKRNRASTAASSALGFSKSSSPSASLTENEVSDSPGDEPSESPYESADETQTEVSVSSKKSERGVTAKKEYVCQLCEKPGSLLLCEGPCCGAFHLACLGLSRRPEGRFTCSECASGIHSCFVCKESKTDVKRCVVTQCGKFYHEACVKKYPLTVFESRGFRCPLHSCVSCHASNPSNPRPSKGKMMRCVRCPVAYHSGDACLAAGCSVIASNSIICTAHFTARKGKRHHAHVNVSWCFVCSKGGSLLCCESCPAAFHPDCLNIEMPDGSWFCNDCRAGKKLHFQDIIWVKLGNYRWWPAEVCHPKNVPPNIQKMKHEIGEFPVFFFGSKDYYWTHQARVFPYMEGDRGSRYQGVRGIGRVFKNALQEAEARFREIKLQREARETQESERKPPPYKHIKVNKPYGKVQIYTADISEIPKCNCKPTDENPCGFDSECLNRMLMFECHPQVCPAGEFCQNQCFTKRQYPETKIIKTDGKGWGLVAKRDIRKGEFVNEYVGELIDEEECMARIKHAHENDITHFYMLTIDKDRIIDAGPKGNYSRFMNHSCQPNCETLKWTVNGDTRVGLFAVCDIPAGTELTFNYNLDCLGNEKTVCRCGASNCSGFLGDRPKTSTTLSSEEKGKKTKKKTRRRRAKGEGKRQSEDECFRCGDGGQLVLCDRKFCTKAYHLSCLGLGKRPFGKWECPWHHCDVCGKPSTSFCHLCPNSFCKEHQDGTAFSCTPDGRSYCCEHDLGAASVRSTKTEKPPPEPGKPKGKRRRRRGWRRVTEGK
Env fusion inh: inhibitors of HIV-1 Env-driven cell-cell fusion, primary screen, HeLa-JRFL effector, CEM21 target cells, luciferase; 1.1% of 360,000 active; inhibition, % at 12.3 µM;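 active means mean replicate inhibition score of at least 50 and every replicate individually at or above 50; inconclusive means only one of the two criteria met; inactive means mean below 50 and not all replicates reaching 50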;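 further: 0% = plate neutral controls and 100% = maraviroc near 300 nM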
Shn3 3UTR inh: reduction of Shn3 3'UTR firefly luciferase signal, primary screen, Schnurri-3 inhibitor project, cell-based, Clone20 osteoblasts, set 2. Clone20 osteoblast Shn3 3'UTR firefly luciferase, 24 h. inhibition, % at 12.5 µM. 0.52% of 360,000 active. AID 588674, 2011;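 active means mean inhibition of at least 75% with every replicate also reaching 75%; inconclusive means mean inhibition at least 75% but some replicate below; inactive means mean inhibition below 75%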;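 further: 0% = median of neutral control wells and 100% = pilot-screen positive control compound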
Starred values were filed as active, the others as inactive; ? = inconclusive; nt = not tested or not shown; ! = not active in a repeat; [ ] = remark or other dose. Only some compounds are listed: those with a hit (about 2.8% of all), similar ones and a draw of the others.

SMILES | PAX8 inh HTS | EBV LMP1 NFkB | Glyco luc inh | NSD2 HMT inh | Env fusion inh | Shn3 3UTR inh
O=C(O)C[C@@H]1C=C[C@H](NC(=O)Nc2ccccc2)[C@H](CO)O1 | 10 | nt | nt | nt | 58*[16.7 µM] | nt
C[C@@H]1CN([C@H](C)CO)C(=O)c2cccc(NC(=O)C3CCOCC3)c2O[C@H]1CN(C)C(=O)Nc1ccc(F)cc1 | -1 | nt | nt | nt | -1[16.7 µM] | nt
CCSc1nnc(NC(=O)c2nc(S(=O)(=O)Cc3ccc(F)cc3)ncc2Cl)s1 | 7 | 5 | 5 | 5 | -13 | 96*
C#CCN(C[C@@H]1[C@@H](OC(=O)NC2CC2)[C@@H](OC(=O)NC2CC2)Cn2c(=O)n(CCCCCC)c(=O)n21)S(=O)(=O)c1ccc(C)cc1 | 18 | -14 | -1 | nt | 18 | 30
Cc1ccc(S(=O)(=O)N(C)C[C@H]2OCCCC[C@H](C)Oc3ccc(NS(=O)(=O)c4ccc(Cl)cc4)cc3C(=O)N([C@H](C)CO)C[C@@H]2C)cc1 | 81* | nt | nt | nt | 16[16.7 µM] | nt
COc1ccc(CCn2c(=N)c(C(=O)NCC3CCCO3)cc3c(=O)n4cccc(C)c4nc32)cc1 (stereo not drawn) | 21 | nt | 41* | -2 | -14 | 16
C[C@@H]1CN([C@H](C)CO)C(=O)c2cc(NS(=O)(=O)c3ccc(Cl)cc3)ccc2O[C@@H](C)CCCCO[C@@H]1CN(C)CC1CCCCC1 | 78* | nt | nt | nt | -12[16.7 µM] | nt
O=C(Nc1nc(-c2cc3ccccc3o2)cs1)c1ccc(S(=O)(=O)N2CCCC2)cc1 | 23 | 12 | -4 | 7 | 57* | 77
O=C(Nc1ccc(F)cc1)N1C[C@@H]2N[C@H](C1)C2c1ccc(/C=C/c2ccccc2)cc1 (stereo partly drawn) | 105*! | nt | nt | nt | nt | nt
Cc1noc(C)c1NC(=O)Nc1ccc2c(c1)C(=O)N([C@@H](C)CO)C[C@@H](C)[C@@H](CN(C)Cc1ccncc1)OCCCC[C@@H](C)O2 | 9 | nt | nt | nt | -13[16.7 µM] | nt
C[C@H]1CN([C@@H](C)CO)C(=O)c2cc(/C=C/c3ccccc3)cnc2O[C@H]1CN(C)S(=O)(=O)c1cccs1 | nt | nt | nt | nt | 11[16.7 µM] | nt
Cc1ccc(-c2nc(-c3ccccn3)no2)cc1 | nt | 88* | -18 | -2 | nt | 92*
Cc1cc(C)n(CCC(=O)N/N=C/c2ccc(O)cc2)n1 | nt | 5 | 2 | -4 | nt | 2
O=C(Nc1cccc(S(=O)(=O)Nc2ccc(Cl)cc2)c1)c1ccc(Cl)nc1 | 18 | 14 | -6 | nt | 56* | 91*
C[C@H]1CN([C@@H](C)CO)C(=O)Cc2cc(NC(=O)Nc3ccc(F)cc3)ccc2O[C@H]1CN(C)Cc1ccc2c(c1)OCO2 | -13 | nt | nt | nt | nt | nt
COc1cccc(NC(=O)N(C)C[C@@H]2OCc3cnnn3CCCC(=O)N([C@@H](C)CO)C[C@@H]2C)c1 | 10 | nt | nt | nt | nt | nt
COc1ccc(NC(=O)N(C)C[C@H]2OCCCC[C@H](C)Oc3ccc(NC(=O)NC(C)C)cc3C(=O)N([C@@H](C)CO)C[C@@H]2C)cc1 | -2 | nt | nt | nt | -3[16.7 µM] | nt
C[C@@H]1CN([C@@H](C)CO)C(=O)c2c(c3ccccc3n2C)-c2ccccc2CO[C@@H]1CN(C)S(=O)(=O)c1cccc(C#N)c1 | 32 | nt | nt | nt | -61[16.7 µM] | nt
Cc1ccc(-c2ccc3c(c2)O[C@H](CN(C)C(=O)C2CCCCC2)[C@H](C)CN([C@H](C)CO)S3(=O)=O)cc1 | nt | nt | nt | nt | -5[16.7 µM] | nt
CCc1cc[n+](C2=C([O-])c3ccccc3C(=O)/C2=N\S(=O)(=O)c2cccs2)cc1 | 87* | 3 | -15 | 82* | ? | 59
COc1ccc2c3c([nH]c2c1)[C@@H](CO)N(C(=O)C1CCC1)CC31CN(Cc2nccs2)C1 | -3 | nt | nt | nt | nt | nt
C=CC[C@@H](CC(=O)N(CCO)Cc1ccccc1)C(=O)N[C@@H](COC(=O)[C@@H](CC=C)Cc1ccc(F)cc1)Cc1ccccc1 | 43 | 0 | -6 | nt | 95* | 22
CCN(CC)S(=O)(=O)c1cc(OC)ccc1N=Nc1ccc(O)c2ncccc12 | 96* | -1 | -17 | 4 | 51 | 90*
O=C(NCc1ccco1)c1ccc(Cn2c(=O)c3ccccc3n(Cc3cccc(Cl)c3)c2=O)cc1 | nt | -25 | 0 | 11 | 89* | 7
CCOC(=O)c1ccc(S(=O)(=O)N2CCN(C(C)=O)CC2)cc1 | 9 | 3 | -3 | -3 | -21 | 17
SMILES | PAX8 inh HTS | EBV LMP1 NFkB | Glyco luc inh | NSD2 HMT inh | Env fusion inh | Shn3 3UTR inh
CC(C)(C)n1nnnc1C(c1cccnc1)N(Cc1ccccc1)Cc1cccs1 (stereo not drawn) | 30 | 7 | -5 | 2 | 57* | 30
CCNC(=O)C[C@@H]1CC[C@@H]2[C@H](COC[C@H](O)CN2C(=O)Nc2ccc(C(F)(F)F)cc2)O1 | 2 | nt | nt | nt | 25[16.7 µM] | nt
C[C@H]1CN([C@@H](C)CO)C(=O)c2ccccc2-c2ccccc2CO[C@H]1CN(C)S(=O)(=O)c1ccc(C(F)(F)F)cc1 | 102* | nt | nt | nt | 50[16.7 µM] | nt
CN1C(=O)/C(=C/c2ccc(OCc3cccc(F)c3)cc2)NC1=S | -34 | -11 | -3 | -1 | -2 | 17
O=C(CSc1nnnn1-c1ccccc1)Nc1nsc(-c2ccccc2)n1 | nt | 10 | -3 | 0 | 25 | 12
C[C@@H]1CN([C@H](C)CO)C(=O)c2cc(-c3cccc(C#N)c3)cnc2O[C@H]1CN(C)C(=O)c1cnccn1 | -22 | nt | nt | nt | -18[16.7 µM] | nt
O=C(c1cnccn1)N1CC(=O)N2[C@H](C1)[C@@H](c1ccc(-c3ccccc3)cc1)[C@@H]2CO | 9 | nt | nt | nt | nt | nt
CCCNC(=O)N1CC2(C1)[C@H](c1ccccc1)[C@H](CO)N2C(=O)CC1CC1 | -19 | nt | nt | nt | nt | nt
COc1cccc(S(=O)(=O)N2CCCCN3[C@@H](CO)[C@H](c4ccc(C#CC(C)C)cc4)[C@@H]3C2)c1 | 65* | nt | nt | nt | nt | nt
COc1ccc(S(=O)(=O)Nc2ccc3c(c2)C(=O)N([C@H](C)CO)C[C@@H](C)[C@@H](CN(C)S(=O)(=O)c2cn(C)cn2)OCCCC[C@H](C)O3)cc1 | -16 | nt | nt | nt | -1[16.7 µM] | nt
C[C@H]1CCCCO[C@H](CN(C)CC2CC2)[C@@H](C)CN([C@@H](C)CO)C(=O)c2cc(NS(=O)(=O)c3ccc(F)cc3)ccc2O1 | -17 | nt | nt | nt | -2[16.7 µM] | nt
C[C@@H]1CN([C@H](C)CO)C(=O)c2cc(NC(=O)c3ccncc3)ccc2O[C@@H]1CN(C)Cc1ccc(C(F)(F)F)cc1 | 13 | nt | nt | nt | -5[16.7 µM] | nt
S=C(NNc1ccnc2cc(Cl)ccc12)Nc1ccc(Cl)cc1Cl | 23 | 11 | -4 | 2 | -16 | 88*
CC(C)NC(=O)N(C)C[C@@H]1Oc2ccc(NC(=O)Cn3cnnn3)cc2CC(=O)N([C@H](C)CO)C[C@@H]1C | 2 | nt | nt | nt | 8[16.7 µM] | nt
